Over roughly 33,000 sequences, “E-score (-0.5 to 0.5)” has its median near -0.0014; the highest 2% begin near 0.25. Only a selection was taken, and the highest values are over-represented in it overall.
What follows are sequences tested against T1, Cad1 (UniProt P24813) (assay: PBM E-score (8-mer binding enrichment) (E-score (-0.5 to 0.5)); higher = stronger / more preferred TF binding). Details: protein concentration: 100 nM; construct: GST-full length.
T1 sequence: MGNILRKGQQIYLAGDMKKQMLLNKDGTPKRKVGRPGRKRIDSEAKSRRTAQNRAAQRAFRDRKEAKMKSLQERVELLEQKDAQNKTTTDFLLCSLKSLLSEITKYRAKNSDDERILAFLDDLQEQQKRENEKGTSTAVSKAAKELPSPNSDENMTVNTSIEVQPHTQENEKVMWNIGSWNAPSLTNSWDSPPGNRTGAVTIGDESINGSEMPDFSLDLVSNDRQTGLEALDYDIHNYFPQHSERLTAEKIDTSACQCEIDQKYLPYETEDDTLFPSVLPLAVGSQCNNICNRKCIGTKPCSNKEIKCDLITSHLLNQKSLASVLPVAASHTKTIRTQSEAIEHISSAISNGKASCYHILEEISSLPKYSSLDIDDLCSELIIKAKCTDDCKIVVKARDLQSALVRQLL
Protocol: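 Universal 'all 10-mer' protein binding microarrays (Agilent AMADID 015681) probed with GST-tagged S. cerevisiae TFs (full-length or DBD) made by in vitro transcription/translation (PURExpress), about 100-200 nM. Bound TF was detected with fluorescent anti-GST. Each ungapped 8-mer (which stands for itself and its reverse complement) is scored by the PBM enrichment score (E-score), a modified Wilcoxon-Mann-Whitney statistic from -0.5 to +0.5, computed with the Universal PBM Analysis Suite. Scale: above 0.35 generally sequence-specific binding.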
With ATTTAGTC the “PBM E-score” value was 0.18. With GAATATTC the “PBM E-score” value was 0.338. CTGAAGAA was tested, and the “PBM E-score” value was -0.18. ATGTAACG was tested, and the “PBM E-score” value was 0.257. For AATGCGCG, the “PBM E-score” value was 0.305. TCGCGTAA was tested, and the “PBM E-score” value was 0.19. In the case of AGAATGAT, the “PBM E-score” value is reported as 0.0516. CTATATAA was tested, and the “PBM E-score” value was 0.0617. GCGAGTTA was tested, and the “PBM E-score” value was 0.0928. TAACTGAA was tested, and the “PBM E-score” value was -0.0483. In the case of AATTCCAG, the “PBM E-score” value is reported as 0.257. For AAAAGAAC, the “PBM E-score” value was 0.118. With TATATACA the “PBM E-score” value was 0.209. In the case of ACATGTAT, the “PBM E-score” value is reported as 0.204. TAAACGTA was tested, and the “PBM E-score” value was 0.172. For CTGCTGAA, the “PBM E-score” value was 0.0549. With CCAACTAG the “PBM E-score” value was 0.0684. With AATTCGGG the “PBM E-score” value was 0.0637. GCAAATCA was tested, and the “PBM E-score” value was 0.101. With AGCACTAA the “PBM E-score” value was 0.094. With GCGAACAA the “PBM E-score” value was 0.275. In the case of AATGCGCA, the “PBM E-score” value is reported as 0.342. With GATTTCTA the “PBM E-score” value was 0.123. ATATATAT was tested, and the “PBM E-score” value was 0.295. CAACAACA was tested, and the “PBM E-score” value was 0.269. In the case of AAGAATTC, the “PBM E-score” value is reported as 0.0649. CGGACACA was tested, and the “PBM E-score” value was 0.00739. With GATTAATC the “PBM E-score” value was 0.355. In the case of AGCGGGCC, the “PBM E-score” value is reported as -0.0503. In the case of AGAAAAGA, the “PBM E-score” value is reported as -0.0414. In the case of ATTATTTC, the “PBM E-score” value is reported as 0.2. ATGTCGAA was tested, and the “PBM E-score” value was -0.00122. In the case of AAGTAACA, the “PBM E-score” value is reported as 0.0629. For CGTTACGA, the “PBM E-score” value was 0.111. ATTAATAC was tested, and the “PBM E-score” value was 0.199. In the case of ACATTGTG, the “PBM E-score” value is reported as -0.0593. AATATTTG was tested, and the “PBM E-score” value was 0.255. With ACCACACC the “PBM E-score” value was -0.169. For ATTTGCAA, the “PBM E-score” value was 0.277. AAACCGCA was tested, and the “PBM E-score” value was -0.213. CTAAGCGA was tested, and the “PBM E-score” value was 0.0774. For ATTTTATA, the “PBM E-score” value was 0.221. ATGCCCGA was tested, and the “PBM E-score” value was -0.0531. In the case of AATTAGAC, the “PBM E-score” value is reported as 0.0936. In the case of AAGAAGCG, the “PBM E-score” value is reported as -0.184. With ACGATCGG the “PBM E-score” value was 0.0625. For CGTTATAA, the “PBM E-score” value was 0.163. For ATGCATCG, the “PBM E-score” value was 0.114. With ACTAATAG the “PBM E-score” value was 0.325. With GCCCACAA the “PBM E-score” value was -0.153. For ATGTCAGC, the “PBM E-score” value was 0.315. In the case of CGCAGACC, the “PBM E-score” value is reported as -0.146. With AACATTAA the “PBM E-score” value was 0.127. GATGACTA was tested, and the “PBM E-score” value was 0.172. With CGCATATC the “PBM E-score” value was 0.318. In the case of AGTAGTGG, the “PBM E-score” value is reported as 0.0582. In the case of AACCTTGA, the “PBM E-score” value is reported as 0.0727. For TGGCGCAA, the “PBM E-score” value was -0.0637. CCTCAATC was tested, and the “PBM E-score” value was 0.0973. TGCTGAAA was tested, and the “PBM E-score” value was -0.0176. With CTATCAAG the “PBM E-score” value was 0.0773. With CGTAAGCA the “PBM E-score” value was 0.232. With AATTATAG the “PBM E-score” value was 0.0146. With ATGTTTCC the “PBM E-score” value was -0.00726. In the case of AACGACCT, the “PBM E-score” value is reported as -0.0376. AATTATCC was tested, and the “PBM E-score” value was 0.0534. ATATTACG was tested, and the “PBM E-score” value was 0.24. In the case of CGATAATC, the “PBM E-score” value is reported as -0.016. CAATTCCA was tested, and the “PBM E-score” value was -0.0425. TGATTAAA was tested, and the “PBM E-score” value was 0.123. In the case of TACTGCGA, the “PBM E-score” value is reported as 0.0327. With AAAGCCAA the “PBM E-score” value was -0.0764. For TAATGATA, the “PBM E-score” value was 0.251. For GGTGTTAA, the “PBM E-score” value was 0.0749. With AAAGATAT the “PBM E-score” value was 0.277. TAGGTCGA was tested, and the “PBM E-score” value was 0.131. In the case of TGTTGGAA, the “PBM E-score” value is reported as 0.192. With ATATCGTG the “PBM E-score” value was 0.164. In the case of TAACACTA, the “PBM E-score” value is reported as 0.265. In the case of CCAAATAA, the “PBM E-score” value is reported as 0.15. CGAATCGA was tested, and the “PBM E-score” value was 0.325. AATATATT was tested, and the “PBM E-score” value was 0.322. For CTCGCGAA, the “PBM E-score” value was 0.0936. With GTGCTCTA the “PBM E-score” value was -0.119. GTTATTGA was tested, and the “PBM E-score” value was 0.159. CTAATCCA was tested, and the “PBM E-score” value was 0.131. GCAAATAC was tested, and the “PBM E-score” value was 0.0468. For CATAGCGA, the “PBM E-score” value was 0.051. For CATACATA, the “PBM E-score” value was 0.161. With GGGATGCA the “PBM E-score” value was -0.167. In the case of CTAGATAG, the “PBM E-score” value is reported as 0.0131. ATTACATA was tested, and the “PBM E-score” value was 0.296. With CCGCATTA the “PBM E-score” value was 0.172. For CTTCCGCA, the “PBM E-score” value was 0.0248. In the case of GGATTACA, the “PBM E-score” value is reported as 0.0354. AAGATAGA was tested, and the “PBM E-score” value was 0.0137. For CATATATA, the “PBM E-score” value was 0.164. For CCGCGCGG, the “PBM E-score” value was 0.417. With ACTAGTTG the “PBM E-score” value was -0.0546. CAGGCTAA was tested, and the “PBM E-score” value was -0.266. In the case of CATCCTCG, the “PBM E-score” value is reported as 0.0642. With GAATCTGC the “PBM E-score” value was 0.014. In the case of TGTACCAA, the “PBM E-score” value is reported as -0.0377. For AGGCCGAA, the “PBM E-score” value was -0.0603. For CAGATGCC, the “PBM E-score” value was -0.141. In the case of TGCGTGAA, the “PBM E-score” value is reported as 0.0712. For AATATGTG, the “PBM E-score” value was 0.251. With CCGCCGTC the “PBM E-score” value was 0.117. For AAATAAAG, the “PBM E-score” value was -0.0232. For CATCGATA, the “PBM E-score” value was 0.149. With CATAAACC the “PBM E-score” value was -0.0325. In the case of GTCGGTAA, the “PBM E-score” value is reported as -0.116. In the case of CGCGAAAA, the “PBM E-score” value is reported as 0.246. For ATTTAGGA, the “PBM E-score” value was 0.0482. For TAGCCGAA, the “PBM E-score” value was -0.0837. CAATACCG was tested, and the “PBM E-score” value was -0.0276. For CACTAATG, the “PBM E-score” value was -0.0516. In the case of CCATATTA, the “PBM E-score” value is reported as 0.148. For AATTCGCC, the “PBM E-score” value was 0.154. For TAGTAATA, the “PBM E-score” value was 0.371. For CCTCAACA, the “PBM E-score” value was 0.0958. With TGGAGTAA the “PBM E-score” value was 0.149. For ACTATTAC, the “PBM E-score” value was 0.149. For AAGCTGAT, the “PBM E-score” value was 0.216. In the case of AAACAATT, the “PBM E-score” value is reported as 0.114. For ATCGCGAG, the “PBM E-score” value was 0.264. With AGTTTTGG the “PBM E-score” value was 0.127. For AGTCTCAT, the “PBM E-score” value was -0.0485. With ACATTATC the “PBM E-score” value was 0.274. With AACCAGTG the “PBM E-score” value was -0.0556. For CATTAAGC, the “PBM E-score” value was 0.0681. In the case of ATTACAAT, the “PBM E-score” value is reported as 0.104. For AGTAAGCG, the “PBM E-score” value was 0.338. In the case of AAATTTGA, the “PBM E-score” value is reported as 0.325. CGATATTC was tested, and the “PBM E-score” value was 0.173. CCGCTGTC was tested, and the “PBM E-score” value was 0.00182. In the case of ATTTGTAA, the “PBM E-score” value is reported as 0.411. For CGAAATCA, the “PBM E-score” value was 0.306. For GGAATGAC, the “PBM E-score” value was -0.179. For ACCGTCTC, the “PBM E-score” value was 0.138. In the case of CGAAAACG, the “PBM E-score” value is reported as 0.0757. TTAGTAAA was tested, and the “PBM E-score” value was 0.339. With GGGTAGAC the “PBM E-score” value was -0.191. In the case of AACATAAC, the “PBM E-score” value is reported as 0.135. With GACGTATC the “PBM E-score” value was -0.107. For GGTTAGTA, the “PBM E-score” value was 0.219. AAGCCATC was tested, and the “PBM E-score” value was 0.0891. TATCGCGA was tested, and the “PBM E-score” value was 0.259. With CTGTTCGA the “PBM E-score” value was -0.08. For TATTATAA, the “PBM E-score” value was 0.185. In the case of ATCGATTA, the “PBM E-score” value is reported as 0.275. In the case of AGGGGACG, the “PBM E-score” value is reported as -0.189. For AGGCATTA, the “PBM E-score” value was -0.16. GTGAGTAA was tested, and the “PBM E-score” value was 0.129. In the case of AATTACTC, the “PBM E-score” value is reported as 0.239. With ACACAAAA the “PBM E-score” value was 0.0974. In the case of ATTATATA, the “PBM E-score” value is reported as 0.306. AACTAATT was tested, and the “PBM E-score” value was 0.217. With CGCTGACA the “PBM E-score” value was 0.297. AATTTTAC was tested, and the “PBM E-score” value was 0.282. With CGGAAAAC the “PBM E-score” value was 0.221. For AACGCGAA, the “PBM E-score” value was 0.298. In the case of CAATTTGA, the “PBM E-score” value is reported as -0.0156. For CCTGCTAA, the “PBM E-score” value was -0.128. GAATTAAA was tested, and the “PBM E-score” value was -0.0332. CCCCGGAG was tested, and the “PBM E-score” value was -0.2. GTGCGGAA was tested, and the “PBM E-score” value was 0.0803. With CACTGGCA the “PBM E-score” value was -0.0733. AGTTTGGC was tested, and the “PBM E-score” value was 0.109. With CAAAAGCG the “PBM E-score” value was 0.0683. With GCAGTTAC the “PBM E-score” value was 0.128. CGCTGTAG was tested, and the “PBM E-score” value was -0.0927.

From the supplement of paper PMC3334620
